# Screening results (PubChem)
# USP8 block = blocks human USP8 ubiquitin-rhodamine cleavage; purified USP8, Ub-rhodamine cleavage fluorescence, 30 min; inhibition, % at 20 µM; hit rate 4.2% among 47,000
# OTUD3 block = blocks human OTUD3 ubiquitin-rhodamine cleavage; Q5T2D3; purified OTUD3, Ub-rhodamine fluorescence, 2 h; inhibition, % at 25 µM; hit rate 0.7% among 47,000
# USP30 inh = blocks human USP30 ubiquitin-rhodamine cleavage. Q70CQ3. purified USP30, Ub-rhodamine cleavage fluorescence. inhibition, % at 25 µM. hit rate 5.3% among 47,000. AID 1645860
# USP17 inh = human USP17-like deubiquitinase inhibition; hit rate 6.5% among 47,000; inhibition, % at 50 µM; A8MUK1; AID 1645855; purified USP17, Ub-rhodamine cleavage fluorescence, 3 h
# Target sequence (A8MUK1 whole entry, looked up): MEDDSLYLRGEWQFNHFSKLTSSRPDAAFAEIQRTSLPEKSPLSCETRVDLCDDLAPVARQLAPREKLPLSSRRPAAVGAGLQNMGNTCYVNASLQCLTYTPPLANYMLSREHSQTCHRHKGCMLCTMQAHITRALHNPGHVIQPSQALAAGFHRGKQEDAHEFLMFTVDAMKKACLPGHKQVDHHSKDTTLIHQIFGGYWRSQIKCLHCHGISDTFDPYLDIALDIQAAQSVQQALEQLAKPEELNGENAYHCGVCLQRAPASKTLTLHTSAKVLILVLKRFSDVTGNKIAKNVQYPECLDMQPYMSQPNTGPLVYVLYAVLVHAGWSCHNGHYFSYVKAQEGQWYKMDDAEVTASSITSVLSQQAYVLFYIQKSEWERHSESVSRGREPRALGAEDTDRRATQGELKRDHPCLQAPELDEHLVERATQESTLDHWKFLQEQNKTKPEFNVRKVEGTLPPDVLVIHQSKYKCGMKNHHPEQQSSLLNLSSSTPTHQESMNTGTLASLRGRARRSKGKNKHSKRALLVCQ
# USP28 block = human USP28 deubiquitinase inhibition; purified USP28, Ub-rhodamine cleavage fluorescence, 30 min; hit rate 3% among 47,000; Q96RU2; inhibition, % at 25 µM
# A number is an active result; 0 = inactive; - = not tested or not shown. Hits are enriched below; roughly 13% of the tested compounds scored in any of these assays. Rule as the data show it: active = inhibition above about 30%; inactive = the rest.
SMILES,USP8 block,OTUD3 block,USP30 inh,USP17 inh,USP28 block
CC(C)=CCC/C(C)=C/C[C@]1(O)C(=O)c2cc(O)cc(O)c2C(=O)[C@@]1(Cl)CC=C(C)C,0,0,0,50.1,0
CCC(=O)Nc1cccnc1-c1ccc(C(=O)Nc2cccc(OC)c2)cc1,0,0,0,0,57
Cc1cc(-c2cc3nc4c(c(=O)n3[nH]2)CN(Cc2ccc(C)o2)CC4)no1,0,0,0,46,0
Cc1cccc(CNC(=O)C2CCCN(S(=O)(=O)N3CCOCC3)C2)c1 (configuration not stated),0,0,0,0,0
CCOC(=O)c1sc2c(c1C)c(=O)n(Cc1ccccc1)c(=O)n2CC(N)=O,0,0,55.2,0,0
CCC1CCCCN1c1cc(=O)n2ccccc2n1 (configuration not stated),0,0,0,0,0
O=c1[nH]c2c(cc1CNCc1cccnc1)c(-c1cccc(F)c1)nn2-c1ccccc1,68.4,0,0,0,0
COc1ccc(-n2nnc3c(SCC(=O)Nc4cc(C)on4)ncnc32)cc1,0,0,0,57.2,0
COc1ccccc1NC(=O)COc1cc(CSc2ncccn2)ncc1OC,0,0,0,0,0
COc1ccc(CN2CC(=O)N3CS(=O)(=O)C[C@H]3C2=O)cc1,0,0,0,0,0
COc1ccc2c(c1)C(O)(c1c(C)[nH]c3ccccc13)C(=O)N2 (configuration not stated),0,0,0,0,0
CCc1cc(C(=O)N2CCCCC2c2nnc(-c3cnccn3)o2)cs1 (configuration not stated),0,0,0,0,0
COc1ccc(CNC(=O)CN2CCSc3ccccc32)cc1,0,0,0,0,0
CNC(=O)[C@@]12CCC3(CCN(C(=O)c4cccnc4)CC3)[C@@H]1CN(S(C)(=O)=O)C2,0,0,0,0,0
CCc1nccn1Cc1noc(-c2ccc(C)c(C)c2)n1,0,0,0,0,39
CC(C)c1noc(CN2CCC(C3CCCCCN3C(=O)C3CCOCC3)CC2)n1 (configuration not stated),0,0,0,0,0
COc1ccc(-c2cc(-c3nnc(COC(=O)CC4CCCC4)o3)c3ccccc3n2)cc1OC,64,0,0,0,0
CCCOc1ccc(C(=O)Nc2ccc(S(=O)(=O)Nc3cc(C)nc(C)n3)cc2)cc1,0,57.2,0,0,45.4
CCCCOc1cccc(C(=O)Nc2nc3ccc(S(C)(=O)=O)cc3s2)c1,0,0,36,0,0
Cc1ccc(CN2CCc3nc4cc(C5CC5)[nH]n4c(=O)c3C2)s1,0,0,32,0,0
CN1c2ccc(Cl)cc2-c2nc(SCC(=O)Nc3ccc(F)cc3)ncc2S1(=O)=O,50,0,0,0,0
COc1ccc(NC(=O)CNCCCn2ccnc2)cc1Cl,0,0,0,0,0
O=C(c1ccccc1)N1CCC2(CC1)COCCN(Cc1cccnc1)C2,0,0,0,0,0
COc1ccc(S(=O)(=O)Nc2nc3ccccc3nc2NCc2ccccc2)cc1,0,0,0,0,0
Cc1ccc(N2C(=O)CC(c3ccc(F)cc3)C3=C2COC3=O)cc1 (configuration not stated),0,0,0,0,0
SMILES,USP8 block,OTUD3 block,USP30 inh,USP17 inh,USP28 block
CC1CCCCC1NCC(=O)NC(c1ccccc1)c1ccccc1 (configuration not stated),0,0,32,0,0
COc1cccc(CNS(=O)(=O)c2ccc3[nH]c(=O)[nH]c3c2)c1,0,0,0,0,0
Cc1ccc(S(=O)(=O)N(CC(=O)N2CCOCC2)c2ccc(Cl)cc2C)cc1,0,0,0,0,0
Cc1ccc(S(=O)(=O)N2CC[C@@H]3CN(C(=O)c4ccccc4)[C@@H]3C2)cc1,0,0,35,0,0
Cc1cc2nc(C3CCN(C(=O)c4ncccc4C)CC3)cc(=O)n2[nH]1,0,0,0,0,0
Cc1cc(C(=O)NCc2ccco2)n(-c2ccccc2)n1,0,0,0,0,0
Cc1cccc(NC(=O)N2CCCn3c(nc4ccccc43)C2)c1,0,0,0,-,0
c1ccc(-c2cc(CSc3nc4ccccc4[nH]3)no2)cc1,0,0,0,33,0
CC(C)(C)c1ccc(Cn2nnc3c(=O)[nH]c(C4CCN(S(=O)(=O)c5ccc(S(=O)(=O)NC6CCCC6)cc5)CC4)nc32)cc1,0,0,0,0,0
Cc1cc(C)c(NC(=O)/C=C/c2ccc3ccccc3n2)c(C)c1,0,0,0,34,0
COc1ccc(C(C(=O)NC2CCCCC2)N(C(=O)CCCC(=O)Nc2ccccn2)c2ccccc2OC)cc1 (configuration not stated),0,0,0,0,0
Cc1ccc(CNC(=O)Cn2c(=O)n(CCCC(=O)NCc3ccc(F)cc3)c(=O)c3ccccc32)cc1,43,0,0,33,0
COc1ccc(C(=O)N2CCC(Nc3cccnc3)C2)c(OC)n1 (configuration not stated),62,0,0,0,0
CC(O)/C=C/C1OC(=O)CC1Nc1ccc(CO)cc1 (configuration not stated),0,0,0,44,0
O=C(Nc1ccccc1)c1sccc1Oc1ccc([N+](=O)[O-])c(C(F)(F)F)c1,44.4,0,0,0,0
CCn1c(=O)n(CC(=O)c2ccc(F)cc2F)c2c(C(N)=O)nc(-c3ccco3)nc21,47.6,0,0,0,0
COc1ccc(S(=O)(=O)N(C(=O)c2ccncc2)c2ccc(N(C(=O)c3ccncc3)S(=O)(=O)c3ccc(OC)cc3)cc2)cc1,0,0,0,0,0
COc1cccc(OC(C)C(=O)NCc2ccc(-c3ncncc3-c3cc(C)no3)cc2)c1 (configuration not stated),0,0,0,0,0
C[C@@H](C(=O)NCc1ccc(F)cc1)N1C(=O)N2CCc3c([nH]c4ccccc34)[C@@]2(C)C1=O,0,0,46,59,36
O=C(NCc1ccncc1)c1ccc(Cn2cnc3ccccc3c2=O)o1,0,0,0,0,0
Cc1ccc2[nH]c(=O)c(-c3nc4ccc(C)cn4c3NCc3ccc(F)cc3)cc2c1,77.6,0,0,75.7,0
CCCCCn1c(=O)[nH]c2cc(C(=O)NCCN3CCC(Cc4ccccc4)CC3)ccc2c1=O,0,0,43.8,0,0
O=C(Nc1ccccc1)c1ccc(-c2nc(-c3ccc(Cl)cc3)cs2)cc1,0,0,0,0,0
O=C(c1ccccc1)N1CCCC(c2nn(CCOc3ccccc3)c3nccnc23)C1 (configuration not stated),0,0,0,0,0
CN(C)S(=O)(=O)c1ccc(S(=O)(=O)NCCc2ccc3c(c2)OCO3)cc1,0,0,45,0,0
CCCc1nc2c(sc3nc4c(cc32)COC(C)(C)C4)c(=O)n1CC(=O)Nc1ccccc1C,0,0,0,62,0
COc1cccc(C(c2sc3ncnn3c2O)N2CCC3(CC2)OCCO3)c1 (configuration not stated),0,0,0,0,0
